Results: PubChem BioAssay (NCI)
The panel holds about 83,000 compounds, 20% with a hit somewhere; the sample as a whole holds those more often.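 Note: values are percent growth. 100 is the growth of untreated cells, values between 100 and 0 indicate rising inhibition; between -100 and 0 indicates cell death.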 Values without a mark were called inactive. The source made the active and inactive calls. How the source made its calls: active means growth percent below 10; inactive means the rest.

Assays:
Assay in all cases: NCI-60 one-dose screen, 48 h (100 = growth as untreated, 0 = no growth, -100 = all killed)
Conditions in all cases: 10 µM unless noted
NCI-H23 lung = test system: NCI-H23 lung
NCI-H226 lung = test system: NCI-H226 lung
NCI-H322M lung = test system: NCI-H322M lung
HOP-62 NSCLC = test system: HOP-62 NSCLC
NCI-H460 lung = test system: NCI-H460 lung
NCI-H522 lung = test system: NCI-H522 lung
A549/ATCC NSCLC = test system: A549/ATCC NSCLC
786-0 renal = test system: 786-0 renal
COLO 205 colon = test system: COLO 205 colon
DU-145 prostate = test system: DU-145 prostate
K-562 leukemia = test system: K-562 leukemia
MALME-3M melanoma = test system: MALME-3M melanoma
MDA-MB-231 breast = test system: MDA-MB-231 breast
RXF 393 renal = test system: RXF 393 renal
SF-268 CNS = test system: SF-268 CNS
SF-295 CNS = test system: SF-295 CNS
SF-539 CNS = test system: SF-539 CNS
UACC-257 melanoma = test system: UACC-257 melanoma
M14 melanoma = test system: M14 melanoma

SMILES	growth (NCI-H23 lung)	growth (NCI-H226 lung)	growth (NCI-H322M lung)	growth (HOP-62 NSCLC)	growth (NCI-H460 lung)	growth (NCI-H522 lung)	growth (A549/ATCC NSCLC)	growth (786-0 renal)	growth (COLO 205 colon)	growth (DU-145 prostate)	growth (K-562 leukemia)	growth (MALME-3M melanoma)	growth (MDA-MB-231 breast)	growth (RXF 393 renal)	growth (SF-268 CNS)	growth (SF-295 CNS)	growth (SF-539 CNS)	growth (UACC-257 melanoma)	growth (M14 melanoma)
COc1cnc2c(c1)C(=O)c1c-2n(CCCNC(C)C)c(=O)c2cc(Cl)ccc12	-64.5% (active)	25.5%	-35.7% (active)	-88.4% (active)	-82.9% (active)	-79.8% (active)	-84% (active)	-96.3% (active)	-89.8% (active)	-78.4% (active)	-80% (active)	-73.4% (active)	-79.7% (active)	-77.1% (active)	-64.2% (active)	-77.3% (active)	-97.3% (active)	48.2%	-83.4% (active)
Cc1c(C(N)=O)sc2ncn(CC(=O)NN=C3CCCCC3)c(=O)c12	111%	96.7%	116%	104%	115%	83.8%	111%	105%	129%	111%	103%	136%	103%	83.5%	108%	98.6%	105%	165%	105%
Fc1ccc(-c2nc(-c3ccc(-c4nc5ccc(F)cc5[nH]4)cc3)no2)cc1	67.7%	54.9%	70.5%	79.6%	67.4%	91.4%	75.4%	102%	71.6%	39.4%	63%	68.3%	74.3%	79.8%	66.1%	73.4%	69.2%	87.8%	62.3%
CN1C2CCC1/C(=C\c1ccc(Cl)cc1)C(=O)/C2=C/c1ccc(Cl)cc1	62.4%	73.8%	72.4%	85.8%	47%	54.7%	63.7%	75.4%	41.7%	41.8%	34.3%	73.7%	67%	87.2%	60.5%	77.4%	91.5%	60.9%	63.8%
O/N=C1\c2ccccc2-c2ccc(Br)cc21	96.1%	103%	101%	113%	106%	95.8%	97.4%	98.6%	136%	110%	98.7%	103%	107%	116%	102%	99.2%	97.8%	106%	129%
CCCCCCCCCCCCCCCC1=NCCN1	72.5%	80.6%	76.6%	55.3%	32.5%	74%	-15.4% (active)	78.8%	-70.8% (active)	72.6%	3.78% (active)	103%	30.6%	60.6%	71.3%	90.9%	72.5%	99.9%	72.3%
COc1ccc(-n2c(COc3ccc(F)cc3)n[nH]c2=S)cc1	112%	101%	96.8%	105%	110%	90.3%	131%	102%	116%	112%	129%	115%	89.3%	80.3%	97.8%	74.1%	101%	186%	112%
O=C1Nc2ccc(Cl)cc2/C1=C\c1c(-c2ccc(F)cc2)nc2ccccn12	-20.1% (active)	-30.8% (active)	43.6%	-10.3% (active)	6.88% (active)	11.4%	23.7%	24.6%	45.7%	-19% (active)	-39.5% (active)	16.6%	45.9%	-13.4% (active)	5.15% (active)	-41% (active)	-31.2% (active)	75.6%	-9.52% (active)
O=C1Nc2ccccc2/C1=C\c1nc(C2CCN(S(=O)(=O)c3ccc(F)cc3)CC2)n2ccccc12	42%	41.2%	55.5%	47.8%	65%	16.5%	68.1%	-3.81% (active)	79.1%	57.1%	56.9%	3.9% (active)	32.8%	16.6%	14.2%	46.5%	27.4%	72%	61.5%
CC(=O)NC1C(O[C@H]2C[C@H]3[C@@H]4CC=C5C[C@@H](O)CC[C@]5(C)[C@H]4CC[C@]3(C)[C@H]2[C@H](C)C(=O)CCC(C)C)OCC(O)C1O (some centres undefined)	65.9%	60.6%	81.3%	52%	22.9%	66.7%	53.1%	1.28% (active)	30.1%	57.7%	0.56% (active)	34.7%	59.9%	-43.2% (active)	31%	-53.2% (active)	-26.2% (active)	-15.5% (active)	-22.2% (active)
CN1C(=O)N(C)C2C1NN=c1s/c(=C\c3ccsc3)c(=O)n12 (centres undefined)	59.4%	46.1%	65.1%	46.8%	18.2%	26.4%	42.2%	47.6%	41.1%	74.9%	13.5%	54.3%	66.8%	51.6%	64.4%	25%	40.2%	60.9%	22.7%
COC1(OC)C2(Cl)CCC1(Cl)C(Cl)=C2Cl	99.4%	98.2%	100%	129%	106%	97%	95.6%	102%	128%	108%	110%	99.4%	106%	107%	106%	105%	101%	93.2%	96.9%
COc1cccc(-c2cc(-c3cccs3)c(C#N)c(=O)[nH]2)c1	98.9%	110%	108%	108%	102%	98.8%	102%	94.1%	111%	108%	102%	110%	106%	117%	104%	102%	101%	115%	105%
Cc1cc(O)c2cc3c(O)c(O)ccc3cc2c1	101%	115%	119%	120%	125%	88.6%	117%	91.5%	123%	105%	90.8%	109%	95.2%	107%	135%	109%	100%	132%	128%
O=C(Nc1ccc(Br)cc1)Nc1cccc(Br)c1	18.4%	53.1%	55.4%	56.6%	12.2%	-28.5% (active)	32.1%	68.6%	28.1%	30.7%	4.34% (active)	60.2%	66.6%	105%	69%	28.1%	76.6%	36.3%	24.1%
C#C[C@]1(O)CC[C@H]2[C@@H]3CC=C4c5sc(-c6cccc(Br)c6)nc5CC[C@]4(C)[C@H]3CC[C@@]21C	82.9%	97.9%	73.5%	91.5%	78.1%	62.3%	81.2%	51.9%	118%	88.6%	6.54% (active)	100%	79.9%	37.3%	72.4%	55.5%	37.6%	80.7%	69.3%
